Experimental data taken from PubChem BioAssay (NCATS).
Records with an inconclusive call do not appear. Values without a mark were called inactive. Calls follow the shape of the dose curve; as a rule, active = well fitted cell-killing curve with a large enough effect; inconclusive = small, poorly fitted or top-dose-only effect, or effect the other way; inactive = flat fitted curve, though single readings scatter. Peptide text beside a SMILES is read from it.

experiment: S16 Schwann cell viability assay (CellTiter-Glo assay) (AID 624031); conditions: S16 rat Schwann cells viability, 24 h; series mostly up to 57.5 µM; activity change, negative = cytotoxicity: at the top concentration;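 also: cellular ATP luminescence as a viability measure; nearly all actives have a fitted effect of over 70% in size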
Text: Charcot-Marie-Tooth-Association [CMTA]
National Center for Advancing Translational Sciences [NCATS]
Charcot-Marie-Tooth (CMT) disease was first characterized by Jean-Martin Charcot and Pierre Marie in France and, independently, by Howard Henry Tooth in England in 1886. CMT is one of the most common inherited neurological diseases, affecting approximately 1 in 2,500 Americans. […] The most prevalent type of CMT is known as CMT1A and caused by a duplication of the PMP22 gene which leads to over-expression of this protein. PMP22 is a glycosylated intrinsic membrane protein accounting for 2-5% of the myelin protein content, and its over-expression results in demyelination and subsequently axonal loss.
A pair of cellular transcription-based assays was developed in the S16 rat Schwann cell lines (Hai, M., et al., 2002) stably transfected with orthogonal reporters - firefly luciferase (Fluc) and beta-lactamase (beta-Lac) - whose expression is driven by an intronic regulatory element of the PMP22 gene (Jones, E.A., et al., 2011) to recapitulate endogenous expression of PMP22. A comprehensive library of approved drugs, the NCGC Pharmaceutical Collection (Huang, R., et al., 2011), was screened in the cross-validating platform of the orthogonal reporter assays to identify drug modulators inhibitory towards PMP22 expression.
A set of counter-screens was devised to address non-specific activity of the library. An ATP-dependent CellTiter-Glo assay (developed by Promega Corp) was utilized to control cell viability. In addition, biochemical Fluc enzyme assay was performed to assess direct inhibition of the Fluc enzymatic activity.
Hai, M., Muja, N., DeVries, G.H., Quarles, R.H. and Patel, P.I. Comparative analysis of Schwann cell lines as model systems for myelin gene transcription studies. J Neurosci Res, 2002. 69(4): pp 497-508
Huang, R., Southall, N., Wang, Y., Yasgar A., Shinn P., Jadhav, A. , Nguyen, D.-T. and Austin, C.P., The NCGC pharmaceutical collection: a comprehensive resource of clinically approved drugs enabling repurposing and chemical genomics. Sci Transl Med, 2011. 3(80): p. 80ps16.
Native S16 cells were seeded in white solid-bottom 1536 well plates at between 500-750 cells/6uL in DMEM medium containing 10% FBS, w/o phenol red. After overnight incubation at 37 degree Celsius/5% C02, 23 nL of compounds or DMSO were delivered to each well using a pin tool, followed by 24h-incubation at 37 degree Celsius/5% C02. Then one volume of CellTiter-Glo assay reagent (Promega) was added to each well for cell viability measured by a ViewLux plate reader (PerkinElmer). The % activity was determined by normalizing to the average readings from wells containing no cells relative to DMSO-treated cells (0% Activity). The concentration-effect curves were then classified based on curve quality (r2), response magnitude and degree of measured activity.

Structure (SMILES) | activity change, negative = cytotoxicity
CNC[C@H](O)c1ccc(O)c(O)c1 | 1.32%
Cc1nc2n(c(=O)c1CCN1CCC(c3noc4cc(F)ccc34)CC1)CCCC2 | -19.5%
CCCCN(CCCC)CCC(O)c1cc2c(Cl)cc(Cl)cc2c2cc(C(F)(F)F)ccc12 (stereo not given) | -11.4% [at 25.7 µM]
O=C(NC(Cc1cc(=O)[nH]c2ccccc12)C(=O)O)c1ccc(Cl)cc1 (stereo not given) | 1.31%
CN(C)CCc1c[nH]c2ccc(Cn3cncn3)cc12 | -0.457%
CC1=C(C)C(=O)C(C(CCCCCC(=O)O)c2ccccc2)=C(C)C1=O (stereo not given) | 4.26%
N=C(N=C(N)N)N1CCOCC1 | -12.6% [at 25.7 µM]
C[Se]CCC(N)C(=O)O (stereo not given) | -1.23%
CCOC(=O)c1c(C)n(C)c2ccc(O)cc12 | -1.24%
CCCCc1ccc2nc(NC(=O)OC)[nH]c2c1 | -26.9% [at 25.7 µM]
Nc1ccn([C@@H]2O[C@H](CO)[C@@H](O)C2O)c(=O)n1 (stereo not given in full) | -4.04%
CNC[C@@H](O)[C@@H](O)[C@H](O)[C@H](O)CO | 2.37%
Cc1ccc(C)c(OCCCC(C)(C)C(=O)O)c1 | 4.01%
NNc1nncc2ccccc12 | -6.76% [at 25.7 µM]
Cc1c(OCC(F)(F)F)ccnc1CS(=O)c1nc2ccccc2[nH]1 (stereo not given) | 0.0581%
COc1cc2c(cc1OC)C1CC(=O)C(CC(C)C)CN1CC2 (stereo not given) | -0.443%
CC1(C)CCC(C)(C)c2cc(NC(=O)c3ccc(C(=O)O)cc3)ccc21 | -6.29%
O=C(O)c1cccc(-c2noc(-c3ccccc3F)n2)c1 | -4.41%
Cc1c(C(=O)NN2CCCCC2)nn(-c2ccc(Cl)cc2Cl)c1-c1ccc(Cl)cc1 | -29.1%
O=c1oc2cc(O)ccc2s1 | 8.12%

Structure (SMILES) | activity change, negative = cytotoxicity
N[C@@H](Cc1cc(I)c(Oc2cc(I)c(O)c(I)c2)c(I)c1)C(=O)O | 14.6%
CCC[C@@H]1C[C@@H](C(=O)N[C@@H]([C@H]2O[C@H](SC)[C@H](O)[C@@H](O)[C@H]2O)[C@@H](C)O)N(C)C1 | 4.87%
Cc1cc2c(s1)Nc1ccccc1N=C2N1CCN(C)CC1 | -0.319%
CCCCC(CC)COC(=O)C(C#N)=C(c1ccccc1)c1ccccc1 (stereo not given) | 0.628%
CCCOc1ccc2nc(NC(=O)OC)[nH]c2c1 | -15%
Nc1cccc2c1CN(C1CCC(=O)NC1=O)C2=O (stereo not given) | 5.94%
CCC1=C(C)CN(C(=O)NCCc2ccc(S(=O)(=O)NC(=O)NC3CCC(C)CC3)cc2)C1=O (stereo not given) | 1.32%
CC(C)[C@H](N)C(=O)OCCOCn1cnc2c(=O)[nH]c(N)nc21 | 14.6%
CCc1nc(N)nc(N)c1-c1ccc(Cl)cc1 | -0.552%
O=C(CS(=O)Cc1ccco1)NCC=CCOc1cc(CN2CCCCC2)ccn1 (stereo not given) | -0.673%
Cn1c(NCCN(CCO)CCCc2ccc([N+](=O)[O-])cc2)cc(=O)n(C)c1=O | -0.424%
O=C(O)c1cn(-c2ccc(F)cc2)c2cc(N3CCNCC3)c(F)cc2c1=O | 7.94%
Nc1ccc(S(N)(=O)=O)cc1 | 1.62%
CCCCCCCCCCCCCCCCCCCCCCO | 2.3%
Oc1ccc(OCc2ccccc2)cc1 | 1.99% [at 25.7 µM]
Cc1ncc([N+](=O)[O-])n1CC(C)O (stereo not given) | 0%
CN1C(C(=O)Nc2ccccn2)=C(O)c2sccc2S1(=O)=O | -0.175% [at 25.7 µM]
COC(=O)[C@H](Cc1ccccc1)NC(=O)[C@@H](N)CC(=O)O (H-Asp-Phe-OMe) | 3.42%
C[C@H](Cn1cnc2c(N)ncnc21)OCP(=O)(O)O | 2.63%
O=C(OC1C[C@H]2CC[C@@H](C1)[N+]21CCCC1)C(O)(c1ccccc1)c1ccccc1 (stereo not given in full) | -15%
